Among all 310,000 compounds or so, about 14,000 (4.5%) showed an effect of 50% or more. The effect is printed as a negative number. For the sample, strong results were picked, then their nearest neighbours and some compounds at random.
Biological target: human ether-à-go-go-related gene (hERG) potassium channel (human, UniProt Q12809)
Assay: primary screen, population patch clamp on CHO cells stably expressing hERG; higher = less effect of the substance
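Further: peak tail current of the secondary pulse compared with the same well before compound.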

Chain of human ether-à-go-go-related gene (hERG) potassium channel (Q12809 whole entry, looked up): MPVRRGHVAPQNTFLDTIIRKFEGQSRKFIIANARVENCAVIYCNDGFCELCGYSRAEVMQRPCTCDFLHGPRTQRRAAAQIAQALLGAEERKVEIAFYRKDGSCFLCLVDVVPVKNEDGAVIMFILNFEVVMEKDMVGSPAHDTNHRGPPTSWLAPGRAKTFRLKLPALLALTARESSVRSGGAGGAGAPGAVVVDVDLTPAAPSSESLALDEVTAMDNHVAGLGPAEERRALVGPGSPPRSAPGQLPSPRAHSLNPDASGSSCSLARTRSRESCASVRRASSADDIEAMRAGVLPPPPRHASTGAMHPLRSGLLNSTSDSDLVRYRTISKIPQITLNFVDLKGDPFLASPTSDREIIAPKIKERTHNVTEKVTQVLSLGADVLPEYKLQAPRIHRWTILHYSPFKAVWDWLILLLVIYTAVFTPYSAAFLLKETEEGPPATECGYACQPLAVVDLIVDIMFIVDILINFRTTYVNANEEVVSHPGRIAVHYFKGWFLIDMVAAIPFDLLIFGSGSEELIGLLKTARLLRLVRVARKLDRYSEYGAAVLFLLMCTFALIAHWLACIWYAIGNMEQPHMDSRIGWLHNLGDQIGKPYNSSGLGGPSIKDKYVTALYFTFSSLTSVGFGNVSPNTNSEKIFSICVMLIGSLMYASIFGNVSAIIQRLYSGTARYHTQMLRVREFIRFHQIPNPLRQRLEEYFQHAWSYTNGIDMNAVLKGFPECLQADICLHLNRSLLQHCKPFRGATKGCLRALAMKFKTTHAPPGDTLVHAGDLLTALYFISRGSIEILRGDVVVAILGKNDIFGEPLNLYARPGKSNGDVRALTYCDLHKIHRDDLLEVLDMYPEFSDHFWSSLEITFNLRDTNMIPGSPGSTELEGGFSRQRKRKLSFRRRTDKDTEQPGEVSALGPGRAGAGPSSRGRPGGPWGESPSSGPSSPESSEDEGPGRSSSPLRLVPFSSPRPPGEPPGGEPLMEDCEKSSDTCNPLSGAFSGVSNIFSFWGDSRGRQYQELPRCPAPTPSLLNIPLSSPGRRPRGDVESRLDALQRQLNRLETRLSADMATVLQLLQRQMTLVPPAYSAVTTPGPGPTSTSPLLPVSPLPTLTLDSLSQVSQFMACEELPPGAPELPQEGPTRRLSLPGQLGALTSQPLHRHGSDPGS

Row | Compound | hERG current change (%, negative = inhibition) at 10uM [%]
1 | CCCOC(=O)c1ccc(-[n+]2c(-c3ccccc3)cc(-c3ccccc3)cc2-c2ccccc2)cc1.[O-][Cl+3]([O-])([O-])[O-] | -77.2
2 | Cl.c1ccc2c(c1)nc(N1CCCCC1)c1ccccc12 | -2.67
3 | CCCCCCN1CCN(c2ccc(Cl)cc2)CC1 | -66.9
4 | CCOc1ccc(C(=O)Nc2ccc(S(=O)(=O)Nc3cc(C)on3)cc2)cc1 | -9.73
5 | CCN1CCN(c2ccc(S(=O)(=O)N3CCOCC3)cc2NC(=O)C(C)Oc2cccc(Cl)c2)CC1 (centres unmarked) | -70.8
6 | COc1cc2occc2c2oc(=O)ccc12 | 0.24
7 | Cc1cccc(Nc2nc(NCc3ccco3)nc(N)c2[N+](=O)[O-])c1 | 10.6
8 | COc1cccc(NC(=O)[C@H](CC(C)C)NC(=O)[C@@H]2Cc3ccccc3CN2)c1 | -16
9 | Cc1ccc(C(=O)N2CCN(c3ncccn3)CC2)o1 | 13.4
10 | NC(=O)C1CCN(C(=O)c2ccc(F)c(S(=O)(=O)N3CCOCC3)c2)CC1 | -0.931
11 | CCC(=Nc1ccccc1N)c1c(O)[nH]c(=O)[nH]c1=O | 18.5
12 | COc1cccc(NC(=O)CN(C)C(C)C(=O)Nc2ccc(C(C)=O)cc2)c1 (centres unmarked) | -22.9
13 | CCOc1ccc(CN2CCNC(=O)C2CC(=O)NCCCC2CCCC2)cc1 (centres unmarked) | -34.1
14 | Cc1oncc1-c1cn2ccccc2n1 | 6.61
15 | CN(c1ccc(C(=O)N/N=C/c2cccc([N+](=O)[O-])c2)cc1)S(=O)(=O)c1ccccc1 | 1.88
16 | COc1ccc(OCC(=O)N2CCN(C/C=C/c3ccccc3)CC2)cc1 | -58.8
17 | CC1CCC(C(C)C)C(OC(=O)CSc2nnc(N)s2)C1 (centres unmarked) | 3.01
18 | CS(=O)(=O)Nc1cccc(C2=NN(C(=O)c3ccco3)C(c3cccs3)C2)c1 (centres unmarked) | -59
19 | Cc1ccc(C(=O)CSc2ccccc2C(=O)O)cc1 | 16.9
20 | CN1CCC(NC(=O)c2cc(-c3cccc(Br)c3)nc3ccccc23)CC1 | -69.7
21 | O=C(C1CC(=O)N(c2ccc(Cl)cc2)C1)N1CCC(c2nc3ccccc3[nH]2)CC1 (centres unmarked) | -71.6
22 | CC(=O)c1c(C)[nH]c(C(=O)OCC(=O)C(C)(C)C)c1C | -2.38

Row | Compound | hERG current change (%, negative = inhibition) at 10uM [%]
23 | CN(c1ccccc1)S(=O)(=O)c1cccc(NC(=O)CSc2nnc(C3CC3)n2C)c1 | -30.9
24 | Cc1ccc(OCc2cc(C(=O)N(C)CC3CCOCC3)no2)cc1C | -13.1
25 | COc1ccc(OCC(=O)Nc2ccccc2C(=O)NC2CC2)cc1 | -13.4
26 | Nc1nc2n(n1)C(c1cccs1)CC(c1ccc(Br)cc1)N2 (centres unmarked) | -57.5
27 | Cl.OC(c1cc(C(F)(F)F)nc2c(C(F)(F)F)cccc12)C1CCCCN1 (centres unmarked) | -12.4
28 | O=C(CCc1ccc(S(=O)(=O)NCc2ccccc2)cc1)N1CCN(Cc2ccc3c(c2)OCO3)CC1 | -41.2
29 | Fc1ccc(C(c2nnnn2C2CCCC2)N(Cc2ccco2)CC2CCCO2)cc1 (centres unmarked) | -28
30 | COc1ccccc1NS(=O)(=O)c1cc(NC(=O)C(C)(C)C)ccc1N1CCOCC1 | -36.4
31 | O=C(/C=C/c1ccco1)Nc1sc2c(c1C(=O)O)CCC2 | -2.95
32 | COc1ccc(NC(=O)c2coc3ccccc23)cc1OC | 6.21
33 | O=S(=O)(CCN1CCOCC1)c1ccccc1 | 8.81
34 | CC1=C(C(=O)NC(C)c2ccccc2)C2(CCC(C)CC2)OC1=O (centres unmarked) | -4.71
35 | COc1ccc(CN2CCN(C3CCC3)CC2CCO)c(F)c1 (centres unmarked) | 9.71
36 | COCCCn1c(SCC(=O)N2CCOCC2)nc2ccccc2c1=O | -5.65
37 | COc1cccc2cc(C(=O)NCCc3ccccc3)oc12 | -20.1
38 | Cn1nccc1C(=O)NC1CCN(Cc2ccccc2)CC1 | -14.4
39 | CCN1C(=O)N[C@@H](c2ccccc2)[C@H](C(=O)OC)[C@H]1C | -6.4
40 | O=C(CSC1=NCCS1)Nc1ccnc2ccccc12 | -5.91
41 | CCOC(=O)Cn1cnc2c(cnn2-c2ccc(Cl)cc2)c1=O | -4.32
42 | COc1ccc(C2=Nn3c(nnc3-c3ccccn3)SC2)cc1 | -34.3
43 | COc1ccccc1CNC(=O)CCNC(=O)C1CCN(S(=O)(=O)c2ccccc2)CC1 | -7.65
44 | O=C(NCc1ccccn1)c1ccc(OC2CCN(Cc3ccc(F)cc3F)CC2)cc1 | -25.9

Row | Compound | hERG current change (%, negative = inhibition) at 10uM [%]
45 | O=c1[nH]oc2cc(Cl)ccc12 | 11.3
46 | COC(=O)c1ccc(N2CCN(C)CC2)c(NC(=O)c2cccs2)c1 | -8.75
47 | CCCNC(=O)CN(C)S(=O)(=O)c1c(C)cc(C)cc1C | 6.62
48 | CCSc1ccc([C@@H]2[C@H]3C(=O)N(C)C(=O)[C@H]3[C@]3(C(=O)OC)CCCCN23)cc1OC.O=C(O)C(F)(F)F | -8.41
49 | O=C(CN1C(=O)c2cccc3cccc1c23)NCc1cccnc1 | 2.05
50 | COc1ccccc1CC(=O)NC1CCN(Cc2ccccc2)CC1 | 1.52
51 | Cc1cccc(C(=O)NC2CCN(CC(=O)Nc3ccc4c(c3)OCO4)CC2)c1 | -57.7
52 | Cc1ccc(C(=O)n2nnc3ccccc32)cc1 | 7.37
53 | O=C(CNC(=O)OCc1ccccc1)NC1CCCCCCC1 | -2.67
54 | COc1cc2c(cc1OC)C(C)N(Cc1ccc3c(c1)OCO3)CC2 (centres unmarked) | -3.76
55 | Cc1c(NC(=O)CCC2CCCCC2)cc(C(=O)N2CCOCC2)cc1[N+](=O)[O-] | -10.2
56 | CCN(CC)c1ccc(NC(=O)CSc2nnc3nc(C)cc(C)n23)cc1 | -0.579
57 | COc1ccc(/C=c2\sc3nc(=O)c(C)nn3c2=O)c(OC)c1 | 23
58 | N#Cc1ccc(CN2CCN(C(=O)c3cc(C4CC4)nn3-c3ccccc3)CC2)cc1 | -57.2
59 | CCOc1cc(C)nc(N2CCN(C3CCCCC3)CC2)n1 | -67.5
60 | Cn1c(N)c(C(=O)COC(=O)CCOc2ccc(C(C)(C)C)cc2)c(=O)n(C)c1=O | -60.6
61 | Cc1nc2ccccc2c2oc(C(=O)N3CCN(c4ccc([N+](=O)[O-])cc4)CC3)cc12 | -9.45
62 | CCN(C(=O)COC(=O)C1CCN(S(=O)(=O)c2ccc(C)c(C)c2)CC1)C1CCCCC1 | -10.4
63 | COc1ccc(C(=O)COC(=O)Cc2c[nH]c3ccccc23)c(OC)c1 | 4.87
64 | O=C(Nc1ccc(S(=O)(=O)Nc2nccs2)cc1)c1cc(-c2ccncc2)nc2ccccc12 | 10.1
65 | COc1cccc(NC(=O)CCNS(=O)(=O)c2ccc(Br)s2)c1 | -32.6
66 | Cc1ccc(Cn2c(C)c3cnn(CC(=O)NC4CCCC4)c(=O)c3c2C)cc1 | 7.2

Row | Compound | hERG current change (%, negative = inhibition) at 10uM [%]
67 | Cc1ccc(C(=O)N2CCCC(Nc3ccc(C)c(C)c3)C2)c(=O)[nH]1 (centres unmarked) | -50.3
68 | Br.CC(=O)c1ccc(N2Cc3ccccc3C3(CCOCC3)C2=N)cc1 | -57.5
69 | O=C(NCc1ccccc1)c1ccc(CS(=O)Cc2ccc(Cl)cc2)o1 (centres unmarked) | -62.5
70 | O=C(COC(=O)c1cccc(F)c1)NC(=O)NC1CCCC1 | 5.55
71 | CC(=O)N(CCCN(C)C)c1nc2ccc(C)cc2s1.Cl | -7.07
72 | CCOC(=O)C1(P(=O)(c2ccc(Cl)cc2)c2ccc(Cl)cc2)CCC1 | -25.2
73 | CCN(CC)CCN(C(=O)c1cc2ccccc2cc1OC)c1nc2ccc(F)cc2s1.Cl | -11.8
74 | CC(C)CCN1CCN(CC#Cc2ccccc2)CC1CCO (centres unmarked) | -49.9
75 | CCCn1c(=N)c(S(=O)(=O)c2ccccc2)cc2c(=O)n3cccc(C)c3nc21 | 0.577
76 | O=C(CNc1cccc(S(=O)(=O)N2CCOCC2)c1)Nc1cccc(Br)c1 | -21.6
77 | Cc1ccc(N2C(=O)CS(=O)(=O)CC2=O)cc1 | 22.9
78 | CCOC(=O)c1ccc(N=Cc2nc3ccccc3n2C)cc1 | 7.61
79 | CS(=O)(=O)c1ccc(C(=O)Nc2cccc(-c3nc4ccccc4[nH]3)c2)cc1 | 16
80 | COc1ccc(N2CCN(C(=O)COC(=O)Cc3ccc(F)cc3)CC2)cc1 | -20
81 | COc1ccc(C(=O)CCN2CCCCCC2)cc1.Cl | -20
82 | O=C(c1cccs1)N1CCN(c2nnc(-c3ccccc3)c3ccccc23)CC1 | -76.5
83 | COc1ccc(C(c2nnnn2Cc2cccs2)N2CCN(c3ccccc3F)CC2)cc1 (centres unmarked) | 4.04
84 | Cc1cc(C)c2nc(N(CCN(C)C)C(=O)c3ccc4ccccc4c3)sc2c1.Cl | 11.6
85 | COc1ccc(C(c2nnnn2Cc2cccs2)N2CCN(c3ccccc3F)CC2)cc1OC.Cl (centres unmarked) | -39.6
86 | CCCCOC(=O)Cn1c(=O)n(CC(=O)OCCCC)c2ccccc21 | -33.9

— PMC4336329 (PLoS ONE, 2015)
